Publication PMC4552634, “A New Set of Chemical Starting Points with Plasmodium falciparum Transmission-Blocking Potential for Antimalarial Drug Discovery” (PLoS ONE, 2015)
Where two headings read alike, the source gives them in different places. About 3,200 (25%) of roughly 13,000 compounds showed an effect of 50% or more. The list shows a part of the results.

Test system: P. falciparum stage V gametocytes
Parameters: BacTiter-Glo ATP luminescence viability of purified stage V gametocytes in 384-well plates, per cent inhibition versus DMSO
Details: 48 h, 5 µM, inhibitor

Structure (SMILES) | % Inhibition [%] | % Inhibition (% Inhibition) [%]
COc1ccc2c(c1CCNCCCCNCCc1c(OC)ccc3c1CCCC3)CCCC2 [TCMDC-137324] | 111.7 | 
CC1CN(c2ccc(C(=O)NCC3CC3)cc2NC(=O)OCc2ccccc2)CC(C)O1 (stereo not drawn) [TCMDC-134641] | 11.9 | 
Cc1cccc2[nH]c(-c3cccc(-c4cccc(NC(=O)c5ccoc5)c4)c3)nc12 [TCMDC-136846] | 20.35 | 
O=[N+]([O-])c1ccc(NC(=NC2CCCc3ccccc32)Nc2ccccc2Br)c(O)c1 (stereo not drawn) [TCMDC-139983] | -2.666 | 
COc1cccc(NC(=O)Nc2ccc(C)c(-c3ccc(C(=O)Nc4ccncc4)cc3)c2)c1 [TCMDC-133704] | -18.6 | 
Cc1cc2[nH]c(-c3ccc(C(=O)NCCCN4CCN(c5cccc(Cl)c5)CC4)cc3)nc2cc1Cl [TCMDC-140027] | -17.26 | 
Cc1cc(=O)c(-c2ccc(OCc3ccc(Cl)cc3)cc2)c(C)[nH]1 [TCMDC-137399] | 24.98 | 
Cc1cc(N[C@@H](CC(C)C)C(=O)NCc2cccs2)nc(NCCc2ccccc2)n1 [TCMDC-134779] | 68.3 | 
COc1ccc(OC)c(CC2c3ccc(Br)c(O)c3CCN2C)c1 (stereo not drawn) [TCMDC-137439] | 12.74 | 
CS(=O)(=O)c1ccc(CCNCc2ccc(-c3ccc(CN(C(=O)c4cccc(C#N)c4)C4CCN(Cc5ccccc5)CC4)cc3)nc2)cc1 [TCMDC-141518] | 63.72 | 
Cc1cc(-c2ccc(NC(=O)N3CCc4cc(Br)c(N5CCN(C)CC5)cc43)cc2)ccc1C#N [TCMDC-139293] | -18.89 | 
Cc1ccc(C)c(CC(=O)N2CCC(n3c(C)nc4ccc(F)cc43)CC2)c1 [TCMDC-124790] | 89.97 | 
CC(=O)Nc1ccc(C(=O)Nc2cccc(-c3ccc(-c4nc5ccc(C(F)(F)F)cc5[nH]4)cc3)c2)cn1 [TCMDC-136832] | 60.22 | 
CCOC(=O)Cn1ccc2c(NCc3ccccc3)nc(C)nc21 [TCMDC-137249] | 9.107 | 
CC1=C(C(=O)Nc2cc3cn[nH]c3cc2F)C(c2cccc(NS(C)(=O)=O)c2)CC(=O)N1 (stereo not drawn) [TCMDC-136177] | 35.05 | 
CN(C)c1ccc(-c2csc(C(=O)NC3CCCCN(Cc4ccc(C(C)(C)C)cc4)C3)c2)cc1 (stereo not drawn) [TCMDC-134470] | 63.14 | 
Cc1ccc(F)cc1-c1cc(N2CCCN(C(=O)c3ccc(Br)o3)CC2)ncn1 [TCMDC-125089] | 67.99 | 
COc1cc2nccc(Nc3ccc(NC(=O)c4ccc(C)cc4)c(O)c3)c2cc1OC.Cl [TCMDC-138197] | 20.08 | 
O=c1ccc(-c2nc3cc(Cl)c(Cl)cc3n2Cc2ccc(Cl)cc2Cl)c[nH]1 [TCMDC-124041] | 6.921 | 
N=C(N)c1ccc(-c2cc3ccc(C(=N)N)cc3[nH]2)cc1 [TCMDC-123458] | 53.3 | 
COc1ccc(-c2cccc(NC(=O)c3cccc(C#N)c3)c2)cc1CN1CCN(C)CC1 [TCMDC-132624] | 71.95 | 
COc1cc(CN2CCC(NC(=O)[C@H](Cc3ccccc3)NC(=O)Nc3ccc(Oc4ccccc4)cc3)C2)ccc1O (stereo partly drawn) [TCMDC-140500] | -15.62 | 

Structure (SMILES) | % Inhibition [%] | % Inhibition (% Inhibition) [%]
CC(C)Nc1cc(C(=O)N[C@@H](Cc2ccccc2)[C@H](O)CNCc2cccc(C(F)(F)F)c2)c(F)c(N2CCCCS2(=O)=O)c1 [TCMDC-135538] | 3.895 | 
CCC1(CC)CN(c2ccccc2)c2ccc(O)cc2S(=O)(=O)C1CC(C)C (stereo not drawn) [TCMDC-137217] | -89.07 | 
O=C(/C=C/c1ccccc1Cl)NC1CCC(CN2CCC(c3c[nH]c4ccncc34)CC2)CC1 (stereo not drawn) [TCMDC-140110] | 79.76 | 
CCOC(=O)C(C#N)NC(=O)C=Cc1ccccc1 (stereo not drawn) [TCMDC-131634] | -4.008 | 
CCOc1c(OC)ccc2c1CCN(CCN1CCC(NC(=O)c3ccc(-c4cccc(C(F)(F)F)c4C(F)(F)F)cc3)CC1)C2 [TCMDC-135432] | -45.25 | 
Clc1cccc(Nc2ccc3c(N4CCCCC4)ncnc3n2)c1 [TCMDC-134937] | 52.12 | 
Cc1ccc(C)c(Cn2ccc3nc(Cl)nc(Cl)c32)c1 [TCMDC-137818] | 13.19 | 
COc1ccc(Nc2nccc(N3CCC(NC(=O)Nc4cc(C)ccc4C)C3)n2)cc1 (stereo not drawn) [TCMDC-133615] | -63.4 | 
COC(=O)c1ccc(CC(C)NCC(O)c2cccc(C(F)(F)F)c2)cc1 (stereo not drawn) [TCMDC-131435] |  | 22.12
CS(=O)(=O)c1ccc(CNCc2ccc(-c3ccc(-c4nc5ccc(F)cc5[nH]4)s3)cc2)cc1 [TCMDC-132900] | 4.618 | 
CCN(CC)S(=O)(=O)c1ccc(C=CC(=O)Nc2cc(Cl)ccc2N2CCOCC2)cc1 [TCMDC-125117] | 28.22 | 
COc1ccc(CN2CCN(Cc3cc(Cl)ccc3O)CC2CCO)c(C)c1C (stereo not drawn) [TCMDC-124638] | -22.47 | 
Cc1ccc(Nc2nccc(NCC(O)c3ccc(C(F)(F)F)cc3)n2)cc1 (stereo not drawn) [TCMDC-136593] | 10.35 | 
CCOCCCn1c(=N)c(C(=O)NC(C)c2ccccc2)cc2c(=O)n3cccc(C)c3nc21 (stereo not drawn) [TCMDC-124348] | 9.74 | 
Oc1ccc(CN2CCC(NCc3cccc(C(F)(F)F)c3)CC2)cc1 [TCMDC-141655] | -19.37 | 
CCCCCCCCn1c2c(c(=N)c3c1CCC3)CCCC2 [TCMDC-125653] | 74.53 | 
CCN1C(=O)N(CCC(C)C)C2(CCN(Cc3ccc(OC)cc3O)CC2)C1=O [TCMDC-124587] | 63.13 | 
NC(=O)c1ccccc1OCC(=O)Nc1cccc(-c2cccc(-c3nc4ccccc4[nH]3)c2)c1 [TCMDC-132127] | 20.22 | 
OCC1CCN(Cc2ccc(-c3ccc(-c4nc5ccc(F)cc5[nH]4)s3)cc2)CC1 [TCMDC-133127] | -4.488 | 
Cc1c(-c2cccc(NC(=O)C(C)(C)Oc3ccc(Cl)cc3)c2)nc2ncccn12 [TCMDC-124460] | 51.92 | 
CC(=O)c1c[nH]c2ccc(/C=C/C(=O)NC3CCC(CCN4CCc5ccc(C#N)cc5CC4)CC3)cc12 (stereo not drawn) [TCMDC-139781] | 8.041 | 
O=C(Nc1ccc(N2CCCCC2)c(Cl)c1)c1ncn[nH]1 [TCMDC-123528] | 3.564 | 

Structure (SMILES) | % Inhibition [%] | % Inhibition (% Inhibition) [%]
O=C(/C=C/c1ccc(Cl)c(Cl)c1)NCCCCCN1CCCN(C(=O)Nc2ccc(F)c(F)c2)CC1 [TCMDC-135750] | -25.07 | 
CCCC1N=C(N)N=C(N)N1c1ccc(C)cc1 (stereo not drawn) [TCMDC-131297] | 8.167 | 
Cc1ccn2c(C(=O)N3CCN(c4cccc5c4nc(-c4ccoc4)n5Cc4ccccn4)CC3)c(C)nc2c1 [TCMDC-134556] | -25.5 | 
COc1ccc(CN2CCC(N3CCc4cc(NC(=O)c5cc(C)on5)ccc43)C2)cc1Cl (stereo not drawn) [TCMDC-135080] | -33.25 | 
O=C(Nc1ccc(-c2cccc(-c3nc4ccccc4[nH]3)c2)cc1)Nc1ccsc1 [TCMDC-133220] | 7.696 | 
CCNc1cc(C(=O)N[C@@H](Cc2ccccc2)[C@H](O)CNC(C)(C)Cc2ccccc2)cc(N2CCCC2=O)c1 [TCMDC-134567] | 5.299 | 
CCN(CCCN1CCCCC1)c1cc(C)nc(Nc2ccc(F)c(C(F)(F)F)c2)n1 [TCMDC-132433] | 31.89 | 
CCN(CC)CCN(Cc1ccc(-c2ccc(Cl)s2)cc1)C(=O)Cn1c(CCc2cccc(F)c2F)nc(=O)c2ccccc21 [TCMDC-141229] | 28.5 | 
O=C(/C=C/c1ccc(Cl)c(Cl)c1)NCCCCCN1CCC(NC(=O)Nc2cccc(C(F)(F)F)c2)CC1 [TCMDC-135724] | -61.55 | 
CC(=O)Oc1cc(C(=O)Nc2ccc(Cl)cc2)cc2ccccc12 [TCMDC-123708] | 7.424 | 
Fc1ccc2nc(-c3cccc(-c4cccc(CN5CCN(c6cnccn6)CC5)c4)c3)[nH]c2c1 [TCMDC-132676] | -22.96 | 
CCCc1c(C(=O)NC2CCC(CN3CCC(c4c[nH]c5ccccc45)CC3)CC2)cnn1-c1c(Cl)cc(Cl)cc1Cl (stereo not drawn) [TCMDC-140423] | 74.19 | 
COC(=O)c1c(C#N)c(OC)cc(O)c1CSC[C@@H](CN1CCCCC1)Nc1nc(-c2ccc([N+](=O)[O-])cc2)cs1 [TCMDC-138652] | -4.34 | 
O=C(c1cnn(-c2ccccc2)c1C(F)(F)F)N1CCN(c2ccnc3cc(Cl)ccc23)CC1 [TCMDC-123790] | -13.06 | 
O=C(Nc1ccc(Cn2ncc(N3CCCNCC3)c(Cl)c2=O)cc1)Nc1cc(Cl)cc(Cl)c1 [TCMDC-133326] | -9.301 | 
O=c1[nH]ccc2nc(N[C@@H]3CCNC3)nc(Nc3ccc4c(c3)S(=O)(=O)CC4)c12 [TCMDC-135044] | 71.11 | 
CCS(=O)(=O)c1ccc(/C(=N/OC)c2ccc[nH]2)cc1 [TCMDC-139022] | -5.005 | 
Oc1ccc(CCNCCCCCCNCCc2ccc(Cl)cc2)c(Cl)c1O [TCMDC-131266] | 111.4 | 
O=C(Nc1ccc(Cl)cc1)Nc1cccc(-c2cccc(-c3nc4ccc(C(F)(F)F)cc4[nH]3)c2)c1 [TCMDC-133180] | -47.4 | 
CC(=O)Oc1c(C2C=CCCC2)c(OC(C)=O)c2ccccc2c1OC(C)=O (stereo not drawn) [TCMDC-138176] | 9.671 | 
O=C(CSc1nc2ccccc2c(=O)n1C1CC1)Nc1cc(C(F)(F)F)ccc1Cl [TCMDC-123578] | -84.13 | 
CN1CCC[C@H]1COc1ccc(CN2CC[C@H](NC(=O)c3ccc(Cl)c(Cl)c3)C2)cc1Cl [TCMDC-140275] | -2.162 | 
